Test results taken from PubChem BioAssay (Tox21).
Results filed as inconclusive are left out. Some compounds were tested as several samples or in several runs, with calls that do not always agree. Activity calls are given as the source filed them. The call rests on the fitted dose curve; in most records, active means well fitted activation curve with a large enough effect in the repeat runs; inconclusive means weak or mixed curves, or effect the other way; inactive means no such curve, though single readings can be large or run the other way.

Assay: qHTS assay to identify small molecule agonists of the estrogen related receptor signaling pathway with the pleiotropic PPARgamma coactivator (PGC) from Tox21 10K library (AID 1224842); further: nearly all actives have a fitted effect of over 15% in size
Settings: PGC/ERR reporter cell line, luciferase ONE-Glo, 18 h; series mostly up to 92.4 µM; activation: at the top concentration
Source text: National Center for Advancing Translational Sciences [NCATS] NIH Chemical Genomics Center [NCGC] U.S. Environmental Protection Agency [EPA] National Institutes of Environmental Health Sciences [NIEHS] National Toxicology Program [NTP] Assay overview: Estrogen related receptors (ERRs), the first orphan nuclear receptors discovered, play an important role in the control of cellular energy metabolism. ERRs are required for high-energy production in response to the environmental challenges. The pleiotropic PPARgamma coactivator (PGC) is a major partner of ERR and a key regulator in energy homeostasis. Together they have been implicated in the etiology of metabolic disorders such as Type 2 diabetes and metabolic syndrome. ERR-alpha was also identified as an adverse marker for breast cancer progression; ERR-alpha-positive tumors have a poor prognosis. To screen and to identify environmental compounds that perturb the PGC/ERR signaling pathways could provide valuable information for potential therapeutic or preventive measures in the treatment of metabolic disease. For identifying PGC/ERR agonists, PGC/ERR cell line (provided by NTP) has been used to screen Tox21 10K library.
Assay Protocol Summary: The PGC/ERR cells were dispensed at 2,000 cells/5 ul/well in 1536-well white plates using a Multidrop dispenser. After the assay plates were incubated at a 37 C/5% CO2 incubator for 6 hours, 23 nL of compounds dissolved in DMSO, positive and negative controls or DMSO only was transferred to the assay plate by a pin tool. The plates were incubated at 37 C for 18 hours. 4 ul/well of One-Glo reagent was added into the assay plates using a Flying Reagent Dispenser. After 30-minute incubation at room temperature, the luminescence intensity in the plates was measured using a ViewLux plate reader.
On the % scale 0 is the no-effect control and ±100 the full control effect; potency means the concentration at half of the fitted maximal effect.

SMILES	activation	Potency
CC(O)(CS(=O)(=O)c1ccc(F)cc1)C(=O)Nc1ccc(C#N)c(C(F)(F)F)c1 (stereo not given)	-18.2% [at 42.5 µM] (inactive)	
CC(C)N(C(=O)COc1nnc(C(F)(F)F)s1)c1ccc(F)cc1	-21.6% (inactive)	
Nc1nc(=S)[nH][nH]1	0.836% (inactive)	
O=C(CCl)c1ccc(Cl)cc1Cl		inactive
O=C1C(Cl)C(CCl)CN1c1cccc(C(F)(F)F)c1 (stereo not given)	-10.4% (inactive)	
NC(=O)CI	-8.73% (inactive)	
Cn1sc(Cl)cc1=O	2.38% (inactive)	
C/C(=C\c1ccccc1)[N+](=O)[O-]	-38.1% (inactive)	
OC(c1ccc(Cl)cc1)(c1ccc(Cl)cc1)c1cccnc1	-22.7% (inactive)	
CCOP(=S)(Oc1ccc([N+](=O)[O-])cc1)c1ccccc1 (stereo not given)	0.0076% (inactive)	
CCC(Cl)CCl (stereo not given)	-0.134% (inactive)	
CCCN(CCC)c1c([N+](=O)[O-])cc(S(C)(=O)=O)cc1[N+](=O)[O-]	-11.8% (inactive)	
CCCCOC(=O)c1ccccc1C(=O)OCc1ccccc1		inactive
OCCCBr	2.04% (inactive)	
CS/C(C)=N/OC(=O)N(C)SN(C)C(=O)O/N=C(\C)SC	-34.7% (inactive)	
CC(C)(Cl)[N+](=O)[O-]	-10.4% (inactive)	
COCCOCCO	5.09% (inactive)	
CC(Cl)Cl	-0.479% (inactive)	
Brc1ccc(Oc2ccccc2)cc1		885 nM (active) and inactive
Clc1ccc(C2(Cn3cncn3)CC(Br)CO2)c(Cl)c1 (stereo not given)	-18.5% (inactive)	

SMILES	activation	Potency
C(=NC1CCCCC1)=NC1CCCCC1		inactive
CC/C(=N\OC/C=C/Cl)C1=C(O)CC(C2CCOCC2)CC1=O (stereo not given)	-0.373% (inactive)	
COc1nn(C(=O)NS(=O)(=O)c2ccccc2OC(F)(F)F)c(=O)n1C	3.45% (inactive)	
CO/C=C(/C(=O)OC)c1ccccc1COc1cccc(C(F)(F)F)n1	-5.53% (inactive)	
Sc1ccccc1Cl	2.08% [at 42.5 µM] (inactive)	
CC(Cl)C(C)Cl (stereo not given)	1.11% (inactive)	
CCOP(=O)(OCC)SCCSCC		inactive
S=C=NCc1ccccc1	-3.98% (inactive)	
ClP(Cl)(Cl)(Cl)Cl	-4.37% (inactive)	
Cl/C=C\C[N+]12CN3CN(CN(C3)C1)C2	-1.55% (inactive)	
Clc1cc(C(Cl)(Cl)Cl)cnc1Cl	0.377% (inactive)	
ClC=C(Cl)Cl	-0.651% (inactive)	
C[N+](C)(C)CCCl	-1.1% (inactive)	
N#Cc1cc(I)c(O)c(I)c1	-24.4% (inactive)	
CCO[C@H]1O[C@@H]2OC3(C)CC[C@H]4[C@H](C)CC[C@@H]([C@H]1C)[C@@]24OO3	-25.6% [at 42.5 µM] (inactive)	
O=Cc1ccc(Cl)cc1Cl	1.75% (inactive)	
CC(C)=CCOc1c2occc2cc2ccc(=O)oc12	-3.09% [at 42.5 µM] (inactive)	
O=C1c2ccccc2C(=O)C1C(=O)C(c1ccccc1)c1ccccc1	-13.7% [at 42.5 µM] (inactive)	
COC(=O)C(Br)CBr (stereo not given)	-12.4% (inactive)	
O=C(Nc1ccccc1)Nc1cnns1	-0.262% (inactive)	
